This note sets out measurements from PubChem BioAssay (NCI).

Assay in all cases: NCI-60 one-dose screen, 48 h (100 = growth as untreated, 0 = no growth, -100 = all killed)
Common to all, as to details: 10 µM unless noted

Experiment [1] relates to HT29 colon.
The test system of experiment [2] is SNB-75 CNS.
Experiment [3] concerns SNB-19 CNS.
Experiment [4] deals with U251 CNS.
Experiment [5] deals with SK-MEL-5 melanoma.
In experiment [6] the test system is UACC-62 melanoma.
The subject of experiment [7] is LOX IMVI melanoma.
For experiment [8], the system named is SK-MEL-28 melanoma.
The test system of experiment [9] is SK-MEL-2 melanoma.
The test system of experiment [10] is EKVX NSCLC.
Experiment [11] has as its system SN12C renal.
In experiment [12] the test system is UO-31 renal.
The test system of experiment [13] is TK-10 renal.
Experiment [14] concerns ACHN renal.
Experiment [15] relates to CAKI-1 renal.
Experiment [16] deals with A498 renal.
Experiment [17] concerns MOLT-4 leukemia.
Experiment [18] concerns SR leukemia.
Experiment [19] deals with CCRF-CEM leukemia.

The panel holds about 83,000 compounds, 20% with a hit somewhere; the sample as a whole holds those more often.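 Activity criterion: percent growth below 10, measured after cells in 96-well plates were exposed to a single compound concentration for 48 hours.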 Values without a mark were called inactive. Active and inactive are the calls of the source.

In the case of `c1ccc2cc(C[n+]3ccn(CCCCCCCn4cc[n+](Cc5ccc6ccccc6c5)c4)c3)ccc2c1`, the growth in [1] was 10.4%; in experiment [2], -2.59% (active); in [3], 21.6%; in experiment [4], 21%; in experiment [5], -5.55% (active); in [6], 27.3%. Moreover, the growth in [7] was 40.7%; in experiment [8], 44.3%; in experiment [9], 23.4%; in experiment [10] it was 27.9%; in experiment [11], 24.2%; in experiment [12], 76.7%. In addition, the growth in experiment [13] is 70.6%; in experiment [14], 60.2%; in [15], 91.9%; in experiment [16], -3.36% (active); in [17] it was 56.1%; in experiment [18], 50.9%.
`COc1ccc(/C=C/C(=O)Nc2cccnc2Nc2ccc(F)cc2)cc1`: the growth in experiment [1] is 109%; in experiment [2] it was 97.3%; in [3], 87.9%; in experiment [4], 93.4%; in [5], 87.2%; in experiment [6], 86.6%. In addition, the growth in experiment [7] was 98.9%; in [8] it was 98.6%; in [9], 120%; in experiment [10], 88.4%; in experiment [11], 89.3%; in experiment [12] it was 95.4%. Further, the growth in experiment [13] was 113%; in [14], 104%; in experiment [15], 86.5%; in experiment [19] it was 112%; in experiment [17], 80.1%; in experiment [18], 88.7%.
For `COc1cc2c(c(OC)c1OC)CCc1cnoc1-2`, the growth in [1] was 99.4%; in [2], 71.7%; in experiment [3], 97%; in experiment [4], 98.7%; in [5], 100%; in experiment [6], 98.9%. Also, the growth was 92.1% in experiment [7]; 123% in experiment [8]; 119% in experiment [9]; 112% in experiment [10]; 106% in experiment [11]; 94.5% in [12]. Moreover, the growth in [13] is 111%; in experiment [14] it was 95.1%; in experiment [15], 105%; in experiment [16] it was 100%; in experiment [19], 111%; in experiment [17], 127%. Also, the growth in experiment [18] is 166%.
In the case of `CCOC(=O)C1=NN(c2ccc(Cl)cc2)C2C3N(c4ccc(Cl)cc4)N=C(C(=O)OCC)N3c3ccccc3N12` (configuration not stated), the growth in experiment [1] was 93.3%; in [2] it was 91.1%; in experiment [3] it was 118%; in [4], 114%; in [5], 92.7%; in experiment [6], 101%. In addition, the growth in experiment [7] was 113%; in [8], 108%; in experiment [9] it was 102%; in experiment [10] it was 104%; in [11] it was 111%; in experiment [12], 92.6%. Further, the growth was 119% in [13]; 121% in experiment [14]; 131% in experiment [16]; 47.4% in [17]; 40.4% in experiment [18].
Consider `COc1ccc(-c2nc3sccn3c2-c2ccnc(S(C)(=O)=O)n2)cc1`, for which the growth is 89% in [1]; 61.1% in [2]; 64.2% in experiment [3]; 94.4% in experiment [4]; 98.9% in [5]; 77.1% in experiment [6]. The growth in experiment [7] is 68.8%; in experiment [8] it was 43.7%; in experiment [9], 100%; in experiment [10], 79.7%; in [11], 93.4%; in experiment [12], -82% (active). Besides, the growth in experiment [13] is 117%; in experiment [14], 74.2%; in experiment [15], -69% (active); in experiment [16] it was 120%; in [17], 87.2%; in experiment [18], 40.5%.
`O=C(Nc1cccc2ccccc12)c1cc2c(cc1Br)OCO2`: the growth in [1] is 101%; in [2] it was 57.4%; in [3] it was 86.7%; in experiment [4], 103%; in experiment [5] it was 99.2%; in [6] it was 85.5%. For the same molecule, the growth in experiment [7] is 91%; in [8] it was 119%; in experiment [9], 130%; in experiment [10], 92.9%; in [11], 107%; in [12] it was 99.2%. For the same molecule, the growth in experiment [13] is 172%; in [14], 94.2%; in experiment [15], 101%; in experiment [16] it was 126%; in [19], 94.7%; in [17] it was 91.5%. Further, the growth in experiment [18] is 71.5%.
On to `O=C(Cn1ccnc1)NC(c1ccccc1)c1ccccc1`, for which the growth in experiment [1] was 104%; in experiment [2] it was 73.4%; in experiment [3], 95.1%; in [4], 101%; in experiment [5], 99.8%; in [6], 89.7%. Moreover, the growth in experiment [7] was 98%; in experiment [8] it was 98.2%; in experiment [9], 106%; in experiment [10], 97.5%; in experiment [11] it was 97%; in [12], 89.5%. In addition, the growth was 97.5% in experiment [13]; 91.9% in [14]; 96.7% in [15]; 67.6% in experiment [16]; 107% in [17]; 98.4% in experiment [18].
With `O=C(N1CCC(CN=c2cc3n(-c4ccc(Cl)cc4)c4ccccc4nc-3cc2Nc2ccc(Cl)cc2)CC1)N1CC1`, the growth in experiment [1] was -97.9% (active); in experiment [2], -60.6% (active); in [3] it was -67.7% (active); in experiment [4] it was -62.5% (active); in experiment [5], -97.6% (active); in experiment [6], -77.5% (active). The growth in experiment [7] is -67.5% (active); in [8], -90.8% (active); in [9] it was -80.8% (active); in [10] it was -62.5% (active); in experiment [11], -76% (active); in [12] it was -96.3% (active). Besides, the growth in experiment [13] was -42.9% (active); in experiment [14], -71.7% (active); in experiment [16], -59.9% (active); in [17] it was -22.6% (active); in experiment [18] it was -74.5% (active).
Take `O=Nc1ccc(O)c(=O)cc1`: the growth in experiment [1] is 4.07% (active); in [2], 63.3%; in experiment [3] it was 102%; in experiment [4], 14.6%; in [5], 79.8%; in experiment [6], 34.9%. Besides, the growth is -4.94% (active) in [7]; 55.9% in [8]; 71.4% in [9]; 72.5% in [10]; 14.3% in [11]; -36% (active) in [12]. In addition, the growth was 14.6% in experiment [13]; 1.32% (active) in experiment [14]; -7.71% (active) in [15]; 145% in [16]; 14% in experiment [17]; 2.22% (active) in experiment [18].
